Results on 15 compounds are retold here after PubChem BioAssay AID1508619 (National Center for Advancing Translational Sciences (NCATS), 2020).

Results filed as inconclusive are left out. Active and inactive are the calls of the source. Calls follow the shape of the dose curve; as a rule, active = well fitted inhibition curve with a large enough effect; inconclusive = small, poorly fitted or top-dose-only effect; inactive = no such curve, though single readings can be large or run the other way.
% is scaled to controls: 0 for no effect and ±100 for the full control effect; potency is read from the fitted curve at half-maximal effect.

A short description of the test: Counterscreen qHTS for Identification of Calcium Integrin Binding Protein 1 (CIB1) Competitor. Conditions: series mostly up to 114 µM; activity, negative = inhibition: at the top concentration. The source says:
Assay Provider: Ulhas P. Naik, PhD
Sidney Kimmel Medical College
Thomas Jefferson University, Philadelphia, PA
Primary function of platelets is to maintain hemostasis. At the site of vascular injury, platelets adhere to adhesive proteins such as collagen and von Willebrand factor. Adherent platelets are activated and generate soluble platelet agonists such as thrombin, ADP and thromboxane A2. Following exposure of circulating platelets to these agonists, results in platelet shape change, granule secretion and activation of platelet integrin alphaIIb-beta3. Ligand binding to activated integrin alphaIIb-beta3 triggers outside-in signaling, leading to platelet aggregation, stabilization of platelet plug, and clot retraction. Upon atherosclerotic plaque rupture also causes platelet plug formation, which underlies a number of cardiovascular diseases such as myocardial infraction and stroke. A number of anti-platelet drugs such as aspirin, clopidogrel, prasugrel, vorapaxar, and eptifibatide are currently available to prevent the thrombotic complications. However, these anti-platelet agents have several limitations including inherent variability in individual responses, developing resistance, and serious bleeding side effects. For these reasons they are not suitable for long-term protection. Based on the experiences with current anti-platelet drugs, it appears that the most useful therapeutic approach is to intersect the secondary responses such as integrin outside-in signaling or recruitment of platelets by TxA2 and secreted ADP. Compounds, which can largely preserve the primary hemostatic function of platelets but inhibit secondary response will be most desired therapeutic agents for treatment of cardiovascular disease.
CIB1 is a calcium integrin binding protein, which specifically interact with the alphaIIb subunit of integrin alphaIIb-beta3. Binding of CIB1 to alphaIIb regulates the outside-in signaling in platelets, which is needed for thrombus stabilization and thrombus growth. […] Therefore, we propose that discovery of a small molecule that can prevent the association of CIB1 and alphaIIb-beta3 will be a potential anti-platelet agent that can block the thrombus formation without undue effect on hemostasis.
To develop fluorescence polarization (FP) assay using fluorescently labeled alphaIIb peptide and CIB1 protein. Using FP assay characterize the binding affinity, competitive inhibition, and acceptable Z factor (0.5 to1) in order to perform the HTS to identify small molecule compound that can prevent CIB1 binding to platelet integrin alphaIIb-beta3. Active compounds were re-acquired and validated using confirmatory and counterscreens (using 100 nM scrambled peptide).
[1] Naik MU, Nigam A, Manrai P, et al. CIB1 deficiency results in impaired thrombosis: the potential role of CIB1 in outside-in signaling through integrin alpha IIb beta 3. J Thromb Haemost. 2009;7(11):1906-1914. doi:10.1111/j.1538-7836.2009.03581.
SEQUENCE No. (1, 2, 3, etc.); […] (e.g., Cells, Incubation, Reagent, etc.); VALUE and DESCRIPTION.
1; Reagent; 3 uL; Protein or buffer (4/3x)
2; Compound; 46 nL; Control inhibitor / compound library
3; Time; 15 min; Room temperature incubation
4; Reagent; 1 uL; Fluorescent labeled peptide (4x)
5; Time; 1000 rpm; Centrifuge
6; Time; 15 min; Room temperature incubation
7; Detection; Ex 480/ Em 540; ViewLux Fluorescence Read
NOTES (numbers refer to sequence above)
1; Protein Mixture: C1B1-GST (final concentrations of 1 uM). Buffer composition: 5 mM HEPES pH 7.4, 125 mM NaCl, 5 mM CaCl2, 0.01% Tween20.
2; Control Inhibitor: unlabeled peptide (final concentration range 17.4 nM to 572 uM). Compound Library final concentration range 18.3 nM to 114 uM.
3; Room temperature incubation.
4; Fluorescent Labeled Peptide: FITC-alphaIIb (final concentration of 100 nM). Sequence of Scrambled peptide: Acetyl-[…]-FITC (purity is 95.37%).
6; Room temperature incubation.
[…]
A general note: The purpose of a counterscreen is to sort out artefacts and off-target activity.
With `Cc1ccc([N+](=O)[O-])[c]2c1[O][Hg]2`, the “activity, negative = inhibition” value is 131% (inactive).
Same read-out and setting: then `N[C@@H](Cc1ccc(Oc2cc(I)c(O)c(I)c2)c(I)c1)C(=O)O`, with -9.7% (inactive).
On to `CN(C)CCc1c[nH]c2cccc(O)c12`, for which the Potency was 89.1 µM (active).
Consider `COC[C@H]1OC(=O)c2coc3c2[C@@]1(C)C1=C(C3=O)C2CCC(=O)[C@@]2(C)C[C@H]1OC(C)=O` (stereo not given in full), for which the “activity, negative = inhibition” value was -9.28% (inactive).
Still for that read-out and setting: the value for `CCCCCCCCCCCCCCCC[N+](C)(C)C` was 4.61% (inactive); that for `CC(=O)[O][Hg][c]1ccccc1` was 130% (inactive); that for `CN(C)C(=S)SSC(=S)N(C)C` was 1.45% (inactive).
Turning to `S=C(SSC(=S)N1CCCCC1)N1CCCCC1`, the “activity, negative = inhibition” value was 19.7% (inactive).
With `O=C1OC(c2ccc(O)c(S(=O)(=O)O)c2)(c2ccc(O)c(S(=O)(=O)O)c2)c2c(Br)c(Br)c(Br)c(Br)c21`, the “activity, negative = inhibition” value is 42.2% (inactive).
On to `COc1nn(CSP(=S)(OC)OC)c(=O)s1`, for which the “activity, negative = inhibition” value is -8.92% [at 229 µM] (inactive).
The same measure, in the same setting: the value for `C[CH2][Hg][S]c1ccccc1C(=O)O` was -2.63% (inactive).
For `CC1=C(O)C(=O)C=C2C1=CC=C1[C@@]2(C)CC[C@@]2(C)[C@@H]3C[C@](C)(C(=O)O)CC[C@]3(C)CC[C@]12C`, the Potency is 44.7 µM (active).
With `O=c1oc2ccccc2c(O)c1C(CC(O)c1ccc(-c2ccc(Br)cc2)cc1)c1ccccc1` (stereo not given), the “activity, negative = inhibition” value was 79.8% (inactive).
On to `O=C1C(I)=CC(=C(c2cc(I)c(O)c(I)c2)c2ccccc2C(=O)O)C=C1I`, for which the “activity, negative = inhibition” value is 334% (inactive).
On the same count and under the same terms, then `O=c1c(C2CC(c3ccc(-c4ccc(Br)cc4)cc3)Cc3ccccc32)c(O)sc2ccccc12` (stereo not given), with 88.6% (inactive).
